In the library only some 10% were active in any assay of this set; here they are far more common.
BAZ2B inh: blocks human BAZ2B; 360,000 tested, 4.4% active; AlphaScreen BAZ2B-H3K14Ac peptide displacement; Potency, µM (titrated, usually from 114 µM), for the others: top-dose activity change, negative = inhibition, usual class: inhibitors; AID 504333; further: potency means the concentration at half of the fitted maximal effect; on the % scale 0 is the no-effect control and ±100 the full control effect; nearly all actives have a fitted effect of over 60% in size
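Complex of BAZ2B and biotin-H3K14Ac (50 nM apiece) forms over 30 min at RT, then faces library compounds up to 110 uM for another 30 min; AlphaScreen beads added, 20 min dark incubation, luminescence read.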
HP1b chromo inh: inhibitors of HP1-beta chromodomain binding to methylated histone tails | P83916 | AlphaScreen HP1-beta / biotin-H3K9me3 peptide binding | Potency, µM (doses to about 114 µM), for inactives: at the highest dose activity change, negative = inhibition, usual class: inhibitors | 390,000 tested, 0.56% active | AID 540317; further: potency means the concentration at half of the fitted maximal effect; nearly all actives have a fitted effect of over 70% in size
Target sequence (P83916 whole entry, looked up): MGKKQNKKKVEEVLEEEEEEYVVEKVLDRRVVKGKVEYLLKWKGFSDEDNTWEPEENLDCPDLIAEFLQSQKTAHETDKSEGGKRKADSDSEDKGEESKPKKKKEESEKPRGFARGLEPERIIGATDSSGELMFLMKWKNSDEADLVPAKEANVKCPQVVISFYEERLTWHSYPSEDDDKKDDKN
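HP1-beta protein (50 nM final) preincubated 30 min at room temperature with biotinylated H3(1-18)K9me3 peptide (50 nM) in PBS pH 7.4, 0.01% Tween-20, then compound added for 30 min. AlphaScreen streptavidin donor/nickel chelate acceptor beads (10 ug/mL final), 30 min dark, luminescence read.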
G9a block: G9a (human) methyltransferase inhibition | Q96KQ7 | G9a H3K9 monomethylation, AlphaScreen, 2 h | Potency, µM (top dose mostly 102 µM), without a hit: top-dose activity, negative = inhibition, hits mostly inhibitors | 350,000 tested, 8.8% active | AID 504332; further: potency means the concentration at half of the fitted maximal effect; on the % scale 0 is the no-effect control and ±100 the full control effect; nearly all actives have a fitted effect of over 75% in size
Target sequence (Q96KQ7 913-1193 limits assumed): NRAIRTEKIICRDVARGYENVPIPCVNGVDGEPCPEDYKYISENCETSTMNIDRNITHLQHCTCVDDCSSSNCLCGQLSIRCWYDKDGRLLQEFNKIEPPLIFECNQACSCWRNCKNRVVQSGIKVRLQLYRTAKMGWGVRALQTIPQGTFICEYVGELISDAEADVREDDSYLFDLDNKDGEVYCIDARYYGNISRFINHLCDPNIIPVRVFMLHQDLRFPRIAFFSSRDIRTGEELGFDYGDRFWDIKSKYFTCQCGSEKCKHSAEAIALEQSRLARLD
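G9a (20 nM) was preincubated 15 min with compound, then reacted 2 h at room temperature with 500 nM biotin-H3K9 peptide and 20 µM SAM. Monomethyl-H3K9 detected by AlphaScreen using anti-H3K9me1 antibody.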
JMJD2A Tudor inh: blocks the human JMJD2A Tudor domain. 390,000 tested, 4.4% active. Potency, µM (titrated, usually from 114 µM), for the others: at the top dose activity change, negative = inhibition, actives largely listed as inhibitors. O75164. AlphaScreen JMJD2A-Tudor / H3K4me3 peptide binding; further: potency means the concentration at half of the fitted maximal effect; on the % scale 0 is the no-effect control and ±100 the full control effect; nearly all actives have a fitted effect of over 50% in size
Six1-Eya2 inh: inhibitors of human Six1/Eya2 interaction; 360,000 tested, 0.56% active; AlphaScreen GST-Six1/His-Eya2 binding, biochemical; stronger effect = lower value; Q15475+O00167; activity change, % (test concentration not listed); in the data active means activity change below about -65%; inconclusive means mostly about -30% to -63%; further: on the % scale 0 is the no-effect control and ±100 the full control effect
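GST-Six1 + His-Eya2 (5X stock: 250/500 nM); Tris pH 8.0, 300 mM NaCl, 0.05% BSA, 0.02% Tween 20; GSH donor/Ni acceptor beads; 1 h 37 °C dark; AlphaScreen readout.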
CtBP-E1A blk: blocks the CtBP interaction with E1A; AlphaScreen GST-E1A/His-CtBP binding, 1536-well; stronger effect = lower value; AID 651724; activity change, % (test concentration not listed); 340,000 tested, 0.49% active; in the data active means activity change below about -65%; inconclusive means mostly about -30% to -63%; further: on the % scale 0 is the no-effect control and ±100 the full control effect
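In 5 uL wells, 23 nL compound meets equimolar GST-E1A and His-CtBP (5X stock 125 nM each) for 2 h, 37 °C. Beads (5X, 50 ug/mL) then 1 h, 37 °C, dark.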
An asterisk follows results filed as active; ? = inconclusive; / = no result shown; [ ] = remark or other dose. Unless noted, the call rests on the fitted dose curve; in most records, active means well fitted inhibition curve with a large enough effect; inconclusive means small, poorly fitted or top-dose-only effect; inactive means no such curve, though single readings can be large or run the other way.

SMILES | BAZ2B inh | HP1b chromo inh | G9a block | JMJD2A Tudor inh | Six1-Eya2 inh | CtBP-E1A blk
O=C(CC1C(=O)OCCN1Cc1ccccc1)Nc1cccc(C(F)(F)F)c1 (stereo not given) | -13% | 47% | -60%[59 µM] | -10% | / | /
CCN(CC)S(=O)(=O)c1ccc(N2CCOCC2)c(NC(=O)c2ccco2)c1 | / | 9%[57 µM] | / | -11% | 1 | -8
CCNC(=O)Nc1nc2ccccc2s1 | -4% | 31% | -5% | -2% | 2 | 10
CC(=O)NNC(=S)NC(=O)c1ccccc1 | 1% | 13% | 6.3µM* | 20µM* | -2 | -9
Cc1ccnc(SCC(=O)c2ccc([N+](=O)[O-])cc2)n1 | ? | 10% | 13µM* | -29% | 7 | -5
CC(=O)N1CCN(CC(O)COc2ccc(OCc3ccccc3)cc2)CC1 (stereo not given) | -9% | 4% | 5%[59 µM] | -14% | -9 | -8
COc1ccccc1CNC(=O)c1ccc(Br)o1 | -3% | 52% | 35µM* | -19% | 2 | 3
O=C(Nc1ccccc1Cl)C1CCN(c2nc3ccccc3[nH]2)CC1 | 2% | 19%[57 µM] | -1%[59 µM] | -15% | / | /
COc1ccc(-n2c(=O)c(-c3cccs3)nc3cnc(OC)nc32)cc1 | / | / | 9%[0.501 µM] | / | / | /
O=C(Nc1ccc2nc(SCC(=O)N3CCCC3)sc2c1)c1cccc(F)c1 | -27% | 54% | 3%[59 µM] | -14% | / | /
COc1cc(/C=C2\SC(=S)N(NC(=O)c3cccc(O)c3)C2=O)ccc1O | 35µM* | 45µM* | 35µM* | ? | ? | ?
Cn1cccc1C(=O)NCC1COc2ccccc2O1 (stereo not given) | -31% | -8% | 50µM* | -31% | -3 | 3
CCCc1nc2ccccc2c(C(=O)OCC(=O)Nc2c(C)n(C)n(-c3ccccc3)c2=O)c1CC | -22% | 25% | 9%[59 µM] | -7% | -1 | -13
CC(C)c1ccc(OCC(=O)NNC(=S)NC(=O)C2CC2)cc1 | -1% | 3% | -6%[12.7 µM] | -25% | -28 | 0
O=C(C1=C(O)C(=O)N(c2nc3ccc(Cl)cc3s2)C1c1ccco1)c1ccco1 (stereo not given) | 45µM* | 28µM* | ? | 13µM* | -26 | -12
O=C(/C(=N/N=C/c1ccc(O)c(O)c1)c1ccccc1)c1ccccc1 | 40µM* | ? | 32µM* | 25µM* | -25 | -19
CCc1ccc(C(O)(CC(C)C)C(CN2CCOCC2)c2ccccc2)cc1 (stereo not given) | 0% | 19% | 7% | -23% | -2 | /
N#Cc1c(SCC(N)=O)nc2c(c1-c1ccncc1)CCCC2 | -4% | 38% | 40µM* | ? | 6 | -1
COc1ccc(CCNC(=O)CCc2c(C)nc3c(c(C)nn3-c3ccc(C)cc3)c2C)c(OC)c1 | -4% | 27% | -41%[59 µM] | -15% | / | /
COc1cccc(/C=N/N2CCN(Cc3ccccc3)CC2)c1O | ? | -12% | / | ? | -10 | -3
COc1ccc(S(=O)(=O)N2CCCOC2CNC(=O)C(=O)NCCCN2CCOCC2)cc1 (stereo not given) | 6% | 13% | / | -4% | 10 | -5
COc1cccc(C(=O)/C(C#N)=N/Nc2cccc(-c3ccnc(C)n3)c2)c1 | ? | -1% | 50µM* | ? | 3 | /
COc1ccc(NC2=C(NCCO)C(=O)c3ccccc3C2=O)cc1 | 22µM* | 16µM* | 14µM* | ? | -28 | -23
COc1ccc(NC(=O)c2cnc(Nc3ccc(C)c(Cl)c3)c3ccccc23)c(OC)c1 | 2% | 32% | 0%[59 µM] | 2% | / | /
COCCOC(=O)C(C#N)c1nc2ccccc2nc1N1CCN(Cc2ccccc2)CC1 (stereo not given) | ? | ? | ? | ? | -4 | -9
SMILES | BAZ2B inh | HP1b chromo inh | G9a block | JMJD2A Tudor inh | Six1-Eya2 inh | CtBP-E1A blk
O=C(Nc1ccccc1C(=O)N1CCCCCC1)c1ccc(Cl)cc1 | -5% | 38% | 7%[59 µM] | 0% | 1 | -3
NS(=O)(=O)c1ccc(CCNCC(=O)N2CCC(Cc3ccccc3)CC2)cc1 | 56µM* | -12% | / | -35%[11.4 µM] | 2 | -10
COc1cc(C)ccc1OCCOc1cc(C)ccc1Cl | ? | 31% | ? | -27%[11.4 µM] | 39 | 36
Cc1ccc(NC(=O)CSCC(=O)N(C)CC(=O)Nc2cccc(F)c2)cc1 | 2% | 20% | 45µM* | -6% | -1 | -1
CC12CCC=CC1C(c1ccc(Br)cc1F)N(Cc1ccccc1)C2=O (stereo not given) | / | 22% | / | -7% | / | /
Cc1cc(NCCCn2ccnc2)n2c(nc3ccccc32)c1C#N | 1% | 43% | -2%[12.7 µM] | 5%[57.1 µM] | -5 | -8
COc1ccc(CN(CCC(c2ccccc2)c2ccco2)C(=O)c2ccco2)cc1 (stereo not given) | ? | 7% | ? | ? | -21 | 4
CC(C)[C@H]1c2ccc(F)cc2CC[C@@]1(CCN(C)CCCc1nc2ccccc2[nH]1)OC(=O)C1CC1 | / | / | 13µM* | / | / | /
CCOC(=O)c1cc(C(=O)OCC)c(=O)[nH]c1SCc1ccccc1 | -36% | 60% | -18% | 5% | 16 | 1
O=C(O)c1cc(S(=O)(=O)Nc2cccc3ccccc23)c(Cl)cc1Cl | -38% | -12% | 56µM* | 79µM* | 3 | -9
COc1ccc(N2C(=O)CC(NC3CCCCNC3=O)C2=O)cc1 (stereo not given) | 2% | 55% | 11µM* | 18%[57.1 µM] | 1 | 2
COc1ccc(S(=O)(=O)NNC(=O)c2csc(-n3nc(C)cc3C(F)(F)F)n2)cc1OC | ? | 12% | 35µM* | -8% | -23 | -15
CC(C)c1ccc(O)c(NC(=O)c2cccnc2)c1 | 1% | 18% | ? | -13% | 0 | 1
CCN1/C(=C2/SC(=S)NC2=O)Sc2ccccc21 | -13% | 53% | 8.9µM* | -24% | -10 | -28
CN(C(=O)CSc1nnc(COc2ccccc2)o1)c1ccccc1 | 79µM* | 31% | -23%[59 µM] | -25% | / | /
NC(=O)c1ccsc1NC(=O)c1cccs1 | / | 29% | / | -11% | -24 | -18
COc1ccccc1OCC(=O)NNC(=S)NC(=O)c1ccco1 | 55% | 4% | ? | 79µM* | 4 | 18
OC(c1cccc(Cl)c1)c1ncc(-c2cccc(C(F)(F)F)c2)[nH]1 (stereo not given) | / | / | / | / | -21 | -14
Cc1cc(Nc2ccccc2F)n2ncnc2n1 | 6% | 50% | 50µM* | -13% | 5 | -15
